Reference: PubChem BioAssay (NCATS)
Inconclusive results are not listed. The source made the active and inactive calls. Unless noted, calls come from the whole dose curve; as a rule, active = well fitted curve in the direction sought with a large enough effect; inconclusive = small, poorly fitted or top-dose-only effect, or another doubt; inactive = no such curve, though single readings can be large; an effect the other way counts as inactive or inconclusive.

How the values were obtained:
[1] = Inducers of the Endoplasmic Reticulum Stress Response (ERSR) in human glioma: Validation (AID 504836)
Summary of the method: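 Stably transfected U87-MG human glioma cells carrying a GRP78-based luminescent sensor were seeded at 1000 cells/well, pin-dosed with compounds and incubated 16 h. Luciferase reagent was then added, and end-point luminescence was read after 10 min at room temperature.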

[2] = qHTS for Inhibitors of the Functional Ribonucleoprotein Complex (vRNP) of Lassa (LASV) Arenavirus: LASV Primary Screen - GLuc reporter signal (AID 1347082; calls by dose curve; tested in HEK293 reporter line; note: series mostly up to about 57 µM; nearly all actives have a fitted effect of over 60% in size)
[3] = qHTS for Inhibitors of the Functional Ribonucleoprotein Complex (vRNP) of Lassa (LASV) Arenavirus: Viability assay - alamar blue signal for LASV Primary Screen (AID 1347083; calls by dose curve; tested in HEK293 reporter line; note: series mostly up to about 57 µM; nearly all actives have a fitted effect of over 80% in size)
[4] = qHTS for Inhibitors of the Functional Ribonucleoprotein Complex (vRNP) of Lymphocytic Choriomeningitis Arenaviruses (LCMV): Viability assay - alamar blue signal for LCMV Primary Screen (AID 1347085; calls by dose curve; tested in HEK293 reporter line; note: series mostly up to about 57 µM; nearly all actives have a fitted effect of over 80% in size)
[5] = biological target: Nucleoprotein (Lymphocytic choriomeningitis virus (strain Armstrong)) (UniProt P09992); experiment: qHTS for Inhibitors of the Functional Ribonucleoprotein Complex (vRNP) of Lymphocytic Choriomeningitis Arenaviruses (LCMV): LCMV Primary Screen - GLuc reporter signal (AID 1347086; calls by dose curve; note: series mostly up to about 57 µM; nearly all actives have a fitted effect of over 70% in size)
Sequence of Nucleoprotein (Lymphocytic choriomeningitis virus (strain Armstrong)) (P09992 whole entry, looked up): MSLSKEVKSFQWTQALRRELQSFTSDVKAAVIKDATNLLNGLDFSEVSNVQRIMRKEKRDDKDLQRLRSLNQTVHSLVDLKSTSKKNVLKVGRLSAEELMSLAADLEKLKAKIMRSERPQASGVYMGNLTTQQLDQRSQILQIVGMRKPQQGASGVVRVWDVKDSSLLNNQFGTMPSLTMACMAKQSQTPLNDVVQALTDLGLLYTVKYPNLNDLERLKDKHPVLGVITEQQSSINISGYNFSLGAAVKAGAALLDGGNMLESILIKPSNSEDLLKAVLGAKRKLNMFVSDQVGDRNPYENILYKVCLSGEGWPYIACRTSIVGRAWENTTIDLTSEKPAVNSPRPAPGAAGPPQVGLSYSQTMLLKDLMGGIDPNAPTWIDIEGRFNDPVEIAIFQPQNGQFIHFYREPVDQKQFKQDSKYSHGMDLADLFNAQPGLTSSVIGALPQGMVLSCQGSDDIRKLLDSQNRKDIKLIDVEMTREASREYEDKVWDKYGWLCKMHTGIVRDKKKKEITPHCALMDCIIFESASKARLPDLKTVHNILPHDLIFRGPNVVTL

[6] = biological target: Alpha-galactosidase (Coffea arabica) (UniProt Q42656); experiment: Counterscreen for Glucocerebrosidase Inhibitors: qHTS Assay for Coffee Bean alpha-Galactosidase at pH 4.5 (AID 957); note: series mostly up to about 77 µM
Sequence of Alpha-galactosidase (Coffea arabica) (Q42656 whole entry, looked up): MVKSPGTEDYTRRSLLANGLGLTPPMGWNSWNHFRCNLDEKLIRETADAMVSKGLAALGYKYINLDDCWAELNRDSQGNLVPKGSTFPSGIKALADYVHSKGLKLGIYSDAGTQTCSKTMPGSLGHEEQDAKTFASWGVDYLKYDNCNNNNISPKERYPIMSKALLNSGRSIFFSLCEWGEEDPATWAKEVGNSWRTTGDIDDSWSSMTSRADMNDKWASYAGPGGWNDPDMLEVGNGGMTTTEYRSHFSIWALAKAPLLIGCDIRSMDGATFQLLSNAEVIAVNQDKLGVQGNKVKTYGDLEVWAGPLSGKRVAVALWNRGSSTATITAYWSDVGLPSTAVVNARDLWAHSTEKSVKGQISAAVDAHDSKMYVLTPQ
Summary of the method: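 Green coffee bean enzyme (2 nM final) was incubated with compounds (0.7 nM to 77 uM) and 4-methylumbelliferyl alpha-D-galactopyranoside (80 uM final) in 50 mM citric acid, 0.005% Tween-20, pH 4.5, 20 min at room temperature; AC50 from Hill fits.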

[7] = biological target: Alpha-galactosidase (Coffea arabica) (UniProt Q42656); experiment: Counterscreen for Glucocerebrosidase Inhibitors: qHTS Assay for Coffee Bean alpha-Galactosidase at pH 5.9 (AID 998)
Summary of the method: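 Green coffee bean enzyme (2 nM final) was incubated with compounds (0.7 nM–77 uM) and 4-methylumbelliferyl alpha-D-galactopyranoside (80 uM) in citrate buffer pH 5.9, 20 min at room temperature. High-pH stop; fluorescence 365/440 nm; AC50 from Hill fits.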

[8] = biological target: Ubiquitin carboxyl-terminal hydrolase 1 (Homo sapiens) (UniProt O94782); experiment: Inhibitors of USP1/UAF1: Pilot qHTS (AID 504865);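 note: rhodamine fluorescence freed from ubiquitin-rhodamine substrate followed over time; top concentration of the series differs between compounds; nearly all actives have a fitted effect of over 35% in size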
Sequence of Ubiquitin carboxyl-terminal hydrolase 1 (Homo sapiens) (O94782 whole entry, looked up): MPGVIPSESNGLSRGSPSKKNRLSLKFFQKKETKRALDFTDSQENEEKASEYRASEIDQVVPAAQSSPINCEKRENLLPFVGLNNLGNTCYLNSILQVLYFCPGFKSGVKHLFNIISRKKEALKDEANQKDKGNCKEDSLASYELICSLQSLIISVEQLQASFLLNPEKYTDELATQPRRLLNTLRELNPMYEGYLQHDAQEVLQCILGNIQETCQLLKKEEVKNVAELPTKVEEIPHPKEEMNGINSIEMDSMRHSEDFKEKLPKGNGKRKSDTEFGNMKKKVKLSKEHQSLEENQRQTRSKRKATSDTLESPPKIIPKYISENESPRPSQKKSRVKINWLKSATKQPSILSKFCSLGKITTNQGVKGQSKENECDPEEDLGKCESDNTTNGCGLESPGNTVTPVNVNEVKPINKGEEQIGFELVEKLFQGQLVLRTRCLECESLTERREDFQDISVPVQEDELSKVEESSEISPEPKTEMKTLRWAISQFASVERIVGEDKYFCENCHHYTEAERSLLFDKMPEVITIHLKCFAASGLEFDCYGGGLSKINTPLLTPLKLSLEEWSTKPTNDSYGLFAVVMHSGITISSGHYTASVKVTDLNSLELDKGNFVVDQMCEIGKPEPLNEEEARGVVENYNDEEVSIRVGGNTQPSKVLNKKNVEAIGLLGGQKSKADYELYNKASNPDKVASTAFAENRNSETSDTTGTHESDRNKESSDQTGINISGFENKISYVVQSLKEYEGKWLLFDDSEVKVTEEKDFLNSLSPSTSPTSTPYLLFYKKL
Summary of the method: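 In 50mM HEPES pH 7.8 containing 0.5mM EDTA, 1mM TCEP, 0.1 mg/ml BSA and 0.01% Tween-20, 1nM USP1/UAF1 is exposed to compound for 15 min, then Ub-Rho (150nM final) is added and fluorescence is read over time.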

[9] = biological target: Arylsulfatase A (Homo sapiens) (UniProt P15289); experiment: qHTS screen for enhancers of Arylsulfatase A (ASA1): LOPAC Validation Assay (AID 720538)
Sequence of Arylsulfatase A (Homo sapiens) (P15289 whole entry, looked up): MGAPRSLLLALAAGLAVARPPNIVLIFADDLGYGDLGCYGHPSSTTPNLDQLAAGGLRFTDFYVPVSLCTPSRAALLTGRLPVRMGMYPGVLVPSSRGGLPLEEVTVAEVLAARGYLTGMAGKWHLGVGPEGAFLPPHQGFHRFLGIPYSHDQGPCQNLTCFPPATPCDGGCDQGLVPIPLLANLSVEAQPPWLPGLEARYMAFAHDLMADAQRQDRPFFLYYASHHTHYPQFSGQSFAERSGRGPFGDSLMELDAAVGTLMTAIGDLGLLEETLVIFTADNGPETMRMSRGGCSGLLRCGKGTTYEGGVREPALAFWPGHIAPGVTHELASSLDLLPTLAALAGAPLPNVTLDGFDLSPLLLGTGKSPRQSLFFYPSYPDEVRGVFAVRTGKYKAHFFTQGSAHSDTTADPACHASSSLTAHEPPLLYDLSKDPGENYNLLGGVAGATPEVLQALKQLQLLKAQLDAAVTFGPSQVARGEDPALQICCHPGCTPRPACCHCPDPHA
Summary of the method: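 MLD patient fibroblasts (SV40, ASA-I179S), 1536-well; adhere 6 hrs; cpd 48h, 37 degree C, 5% CO2; pNCS 0.5mM final in lysis buffer, 14h RT; stop 1N NaOH final; fluor. Ex525/Em598.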

Measured: Potency

N#C/C(=C\c1ccc(-c2cc(Cl)ccc2Cl)o1)C(=O)Nc1cccc2ncccc12
inactive: [1] | [2] | [3] | [4] | [5]

Cn1ncc(S(=O)(=O)Cc2ccccc2)c(Br)c1=O
inactive: [1] | [2] | [3] | [4] | [5]

N[C@@H](Cn1ccc(=O)c(O)c1)C(=O)O
inactive: [1] | [2] | [3] | [4] | [5]

CCc1c(C(=O)NCCc2ccc(N3CCCCC3)cc2)[nH]c2ccc(Cl)cc12
inactive: [1] | [2] | [3] | [4] | [5]

CCCCCCCCCCC(C)(C)C(=O)Nc1c(OC)cc(OC)cc1OC
inactive: [1] | [2] | [3] | [4] | [5]

CCc1ccc2c(-c3cccc(Cl)c3)nc(=O)n(CC)c2n1
inactive: [1] | [2] | [3] | [4] | [5]

OCC1O[C@H]([S-])[C@H](O)[C@@H](O)[C@@H]1O.[Au+] (stereo partly drawn)
inactive: [1] | [2] | [3] | [4] | [5]

COc1ccc2c(c1)CCC1C2CC[C@@]2(C)C1CC[C@@H]2NCCCCCCN1C(=O)CCC1=O (stereo partly drawn)
inactive: [1] | [2] | [3] | [4] | [5]

NC(=S)NCCC[C@H](N)C(=O)O
inactive: [1] | [2] | [3] | [4] | [5]

CC(N)(Cc1ccc(O)cc1)C(=O)O (stereo not drawn)
inactive: [1] | [2] | [3] | [4] | [5]

N[C@H](C(=O)O)c1cc(O)cc(O)c1
not listed: [7] | [8] | [9]
inactive: all other assays above

CNc1ncnc2c1ncn2[C@@H]1O[C@H](CO)[C@@H](O)[C@H]1O
inactive: [1] | [2] | [3] | [4] | [5]

CC[C@@H]1Cc2cc(O)ccc2C2=C1c1ccc(O)cc1C[C@H]2CC
not listed: [8] | [9]
inactive: all other assays above

CCCCCCCCc1ccc(-c2ccc(C(=O)O)cc2)cc1
inactive: [1] | [2] | [3] | [4] | [5]

N=C(N)SCCc1ccc(CCSC(=N)N)cc1
not listed: [7] | [8] | [9]
inactive: all other assays above

CN1CC(O)C(O)C(O)C1CO (stereo not drawn)
inactive: [1] | [2] | [3] | [4] | [5]

NC(=NCc1ccccc1)NC(=O)c1nc(Cl)c(N)nc1N
not listed: [8] | [9]
inactive: all other assays above

COC(=O)C1=CO[C@@H](O)[C@@H]2C(CO)=CC[C@H]12
inactive: [1] | [2] | [3] | [4] | [5]

NCC1OC(O[C@H]2[C@H](O)[C@@H](OC3C(O)C(N)CC(N)C3OC3OC(CO)C(O)C(O)C3N)O[C@@H]2CO)C(N)C(O)C1O (stereo partly drawn)
not listed: [6] | [7]
inactive: all other assays above

C[C@](Cc1ccc(O)c(O)c1)(NN)C(=O)O
inactive: [1] | [2] | [3] | [4] | [5]

OC[C@H]1O[C@@H](n2cnc3c(NC4CCCCC4)ncnc32)[C@H](O)[C@@H]1O
inactive: [1] | [2] | [3] | [4] | [5]

CNC(=O)[C@H]1O[C@@H](n2cnc3c(NCc4ccc(N)cc4)ncnc32)[C@H](O)[C@@H]1O
inactive: [1] | [2] | [3] | [4] | [5]

O=c1cc(-c2ccccc2F)[nH]c2cc3c(cc12)OCO3
inactive: [1] | [2] | [3] | [4] | [5]

CCCCCCC(=O)OC1CC(C)(C)NC(C)(C)C1
not listed: [6] | [7] | [8]
inactive: all other assays above

COc1cc2nc(N3CCN(C(=O)OCc4ccccc4)C(C(=O)NC(C)(C)C)C3)nc(N)c2cc1OC (stereo not drawn)
inactive: [1] | [2] | [3] | [4] | [5]

CC(=O)O[C@H]1C[C@@H]2CC[C@@H]3[C@H](CC[C@@]4(C)[C@H]3C[C@H]([N+]3(C)CCCCC3)[C@@H]4OC(C)=O)[C@@]2(C)C[C@@H]1[N+]1(C)CCCCC1
not listed: [6] | [7]
inactive: all other assays above

C=C1C[C@@]23CC[C@H]4[C@@](C)(CCC[C@@]4(C)C(=O)O)[C@@H]2CC[C@]1(O)C3
inactive: [1] | [2] | [3] | [4] | [5]

Nc1nc(Nc2ccccc2)nc2c1ncn2[C@@H]1O[C@H](CO)[C@@H](O)[C@H]1O
inactive: [1] | [2] | [3] | [4] | [5]

CN1Cc2sccc2C(c2ccc(O)c(O)c2)C1 (stereo not drawn)
inactive: [1] | [2] | [3] | [4] | [5]

CSc1nc(N)c2ncn([C@@H]3O[C@H](COP(=O)(O)OP(=O)(O)OP(=O)(O)O)[C@@H](O)[C@H]3O)c2n1
inactive: [1] | [2] | [3] | [4] | [5]

C=CC(=O)c1ccc(CCCCCC)cc1
inactive: [1] | [2] | [3] | [4] | [5]

Cc1cccc(/C=C/c2ccccc2)n1
inactive: [1] | [2] | [3] | [4] | [5]

O=Nc1ccc2oc(=O)ccc2c1
not listed: [8] | [9]
inactive: all other assays above

C[C@H]1O[C@@H](n2cc(F)c(=O)[nH]c2=O)[C@H](O)[C@H]1O
inactive: [1] | [2] | [3] | [4] | [5]

Oc1cc2c(c(Cl)c1O)CCNCC2c1ccccc1 (stereo not drawn)
inactive: [1] | [2] | [3] | [4] | [5]
